Screening results deposited in PubChem BioAssay by National Center for Advancing Translational Sciences (NCATS).
Vaccinia Venus = inhibitors of vaccinia virus (Venus reporter); AID 720580; Potency, µM (series often up to 36.5 µM), for the others: at the highest dose activity change, negative = inhibition, usual class: inhibitors; Vaccinia virus Venus reporter expression, fluorescence; 330,000 compounds, 0.46% hits; calls by dose curve; tested in A549 cells; also: nearly all actives have a fitted effect of over 30% in size
Lassa entry inh = blocks Lassa virus binding to or entry into cells | Lassa virus pseudotype entry inhibition, cell reporter | Potency, µM (doses to about 37.9 µM), for the others: at the highest dose activity change, negative = inhibition, usual class: inhibitors | AID 540256 | 300,000 compounds, 1.2% hits; calls by dose curve; tested in HEK293 cells; also: nearly all actives have a fitted effect of over 50% in size
FMDV antiviral = antivirals against foot and mouth disease virus | FMDV antiviral cell-based qHTS | Potency, µM (doses to about 57.9 µM), for the others: at the top dose activity change, negative = inhibition, hits mostly inhibitors | 410,000 compounds, 1.2% hits; calls by dose curve; tested in HEK293T cells; also: read-out not given here; nearly all actives have a fitted effect of over 45% in size
Sm TGR inh = blocks Schistosoma mansoni thioredoxin glutathione reductase. Q962Y6. purified TGR, DTNB reduction, TNB absorbance 405 nm. Potency, µM (titrated, usually from 114 µM), for inactives: at the top dose activity change, negative = inhibition, most hits filed as inhibitors. 360,000 compounds, 3% hits. AID 485364; active = well fitted inhibition curve with a large enough effect; inconclusive = small, poorly fitted or top-dose-only effect; inactive = no such curve, though single readings can be large or run the other way; also: nearly all actives have a fitted effect of over 60% in size
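Kinetic colorimetric format: TGR-catalysed, NADPH-driven DTNB reduction monitored via TNB absorbance. Enzyme dispensed at 20 nM; compound exposure 15 min at room temperature before reaction start.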
Marburg entry inh = Marburg virus entry inhibition; Potency, µM (titrated, usually from 37.8 µM), for the others: top-dose activity change, negative = inhibition, actives largely listed as inhibitors; Marburg virus pseudotyped entry inhibition, cell reporter; 300,000 compounds, 1.8% hits; calls by dose curve; tested in HEK293 cells
VACV mCherry inh = inhibitors of vaccinia virus infection (mCherry reporter signal). AID 720579. Vaccinia virus mCherry reporter infection, fluorescence. Potency, µM (top dose mostly 36.5 µM), for inactives: at the highest dose activity change, negative = inhibition, most hits filed as inhibitors. 310,000 compounds, 0.63% hits; calls by dose curve; tested in A549 cells; also: nearly all actives have a fitted effect of over 35% in size
The depositor's hits bear a star; [ ] = remark or other dose. Shown are actives, neighbours in structure and some others; about 5.4% of the full set was active somewhere. % is scaled to controls: 0 for no effect and ±100 for the full control effect; potency is read from the fitted curve at half-maximal effect.

How did CS(=O)(=O)c1ccc2c(c1)sc1nc(=O)c(/C=C3/C=CC(=O)C(O)=C3)c(N)n12 do in these assays?
Vaccinia Venus: 13.6%; Lassa entry inh: -0.5%; FMDV antiviral: 10.5%; Sm TGR inh: 44.7µM*; Marburg entry inh: inconclusive; VACV mCherry inh: -22.8%

What do the screens show for `Cc1ccc(CCNC(=O)C(C)n2nc(C)c3c(C)n(-c4ccc(C)cc4)nc3c2=O)cc1` (stereo not drawn)?
Vaccinia Venus: -27.8%; Lassa entry inh: inconclusive; FMDV antiviral: 11.2µM*; Sm TGR inh: -1.0%; VACV mCherry inh: inconclusive

How did O=C(Sc1ccc(Cl)cc1)c1cccc(Cn2cc(C(F)(F)F)ccc2=O)c1 do in these assays?
FMDV antiviral: 2.3%; Sm TGR inh: 20µM*

Results for CC(=O)c1ccc(OCc2cc(C(=O)N(C)Cc3ccccn3)no2)cc1 ?
Vaccinia Venus: -10.0%; Lassa entry inh: inconclusive; FMDV antiviral: 9.2%; Sm TGR inh: 12.6µM*; Marburg entry inh: 10.2%; VACV mCherry inh: inactive

What do the screens show for `COc1ccc(C(C)(O)c2nc(-c3ccc(F)cc3OC)cs2)cc1` (stereo not drawn)?
Vaccinia Venus: -22.9%; FMDV antiviral: 0.0%; VACV mCherry inh: -28.1%

What do the screens show for `CCC(Sc1ccc(C(=O)O)cc1)C(=O)O` (stereo not drawn)?
Vaccinia Venus: -10.3%; Lassa entry inh: 15.7%; FMDV antiviral: 19.4%; Sm TGR inh: 3.1%; Marburg entry inh: 12.8%; VACV mCherry inh: -11.1%

What do the screens show for `CCOc1ccc(-c2nc(CSCC(=O)NC3CC3)c(C)o2)cc1`?
FMDV antiviral: 18.8%; Sm TGR inh: -13.1%

Results for CCOC(=O)[C@]12Cc3cc(C)ccc3[C@H]1N(C1CCCCC1)C(=O)c1cc(OC)ccc12 ?
Vaccinia Venus: inconclusive; FMDV antiviral: 3.55µM*; VACV mCherry inh: inconclusive

What do the screens show for `CCSc1ncc(Cl)c(C(=O)Nc2ccc(S(=O)(=O)Nc3ncccn3)cc2)n1`?
Vaccinia Venus: -4.2%; Lassa entry inh: -8.6%[46.1 µM]; FMDV antiviral: -3.7%; Sm TGR inh: -10.1%; Marburg entry inh: 17.4%[46.1 µM]; VACV mCherry inh: -17.7%

Results for Cc1c(NC2=C(Cl)C(=O)N(c3ccccc3)C2=O)c(=O)n(-c2ccccc2)n1C ?
Lassa entry inh: inconclusive; FMDV antiviral: 27.0%; Sm TGR inh: inconclusive; Marburg entry inh: -21.1%

What do the screens show for `CCOC(=O)c1ccc(NC(=O)c2sc3ccccc3c2Cl)cc1`?
Vaccinia Venus: 15.8%; Lassa entry inh: 23.5%[46.1 µM]; FMDV antiviral: 36.6%; Sm TGR inh: -10.8%; VACV mCherry inh: 3.4%

What do the screens show for `O=C(O)/C=C/C(=O)Nc1ccc(Cl)cc1C(=O)c1ccccc1`?
Vaccinia Venus: 3.3%[7.34 µM]; Lassa entry inh: 17.6%; FMDV antiviral: -12.3%; Sm TGR inh: 22.4µM*; Marburg entry inh: inconclusive; VACV mCherry inh: inactive[7.34 µM]

Results for CCN(CC)S(=O)(=O)c1ccc(N2CCCCC2)c(C(=O)Nc2ccccc2N2CCOCC2)c1 ?
Vaccinia Venus: 3.3%; Lassa entry inh: 10.3µM*; FMDV antiviral: -8.4%; Sm TGR inh: -6.7%; Marburg entry inh: 5.62µM*; VACV mCherry inh: -1.3%

What do the screens show for `COc1cccc(/C=N/NC(=O)c2[nH]c(C)c(C(=O)N/N=C/c3cccc(OC)c3O)c2C)c1O`?
Vaccinia Venus: -13.6%; Lassa entry inh: inconclusive; FMDV antiviral: 32.0%; Sm TGR inh: 8.0%; Marburg entry inh: 8.91µM*; VACV mCherry inh: -26.4%

What do the screens show for `CCN(CC)CCNC(=O)c1c(O)c2ccccc2n(Cc2ccccc2)c1=O`?
Vaccinia Venus: -29.7%; Lassa entry inh: -26.0%; FMDV antiviral: -3.0%; Sm TGR inh: 10.4%; Marburg entry inh: inconclusive; VACV mCherry inh: inconclusive

What do the screens show for `CCNC(=O)Oc1ccc(-c2csnn2)cc1`?
Vaccinia Venus: -4.2%; Lassa entry inh: -0.7%; FMDV antiviral: 31.6µM*; Sm TGR inh: 55.8%; Marburg entry inh: 7.1%[46.1 µM]; VACV mCherry inh: inactive

How did COc1ccc(C)cc1NC(=O)CNc1ccccc1CN(C)C1CCCCC1 do in these assays?
Vaccinia Venus: -20.9%; Lassa entry inh: -21.2%[46.1 µM]; FMDV antiviral: inconclusive; Sm TGR inh: 3.1%; Marburg entry inh: 4.47µM*; VACV mCherry inh: -29.2%

How did COCC(=O)Nc1cc(C(=O)N2CCSCC2)cc2nc(-c3ccccc3)n(C)c12 do in these assays?
Vaccinia Venus: -12.3%; FMDV antiviral: -25.7%; VACV mCherry inh: -0.2%

What do the screens show for `CNc1oc(Cc2ccccc2)nc1S(=O)(=O)c1ccc(Cl)cc1`?
Vaccinia Venus: 1.1%; Lassa entry inh: inconclusive; Sm TGR inh: 12.6µM*; Marburg entry inh: -1.5%; VACV mCherry inh: -18.5%

What do the screens show for `CC(C)C[C@@H](CN1CCCC1CN1C(=S)NC[C@@H]1Cc1ccc(O)cc1)N1C[C@H](Cc2ccc(O)cc2)N(CC2CCCCCC2)C1=S` (stereo partly drawn)?
Vaccinia Venus: 11.2µM*; FMDV antiviral: inconclusive; VACV mCherry inh: 6.31µM*

Results for NCCCC(=O)N1c2ccccc2Sc2ccc(Cl)cc21 ?
Vaccinia Venus: -18.7%; Lassa entry inh: 0.708µM*; FMDV antiviral: -22.8%; Sm TGR inh: 0.0%; Marburg entry inh: inconclusive; VACV mCherry inh: -25.0%

Results for CCn1c(-c2cccc(OC)c2)nc2cc(NC(C)=O)cc(C(=O)N3CCCC(C(C)=O)C3)c21 (stereo not drawn) ?
Vaccinia Venus: -9.3%; FMDV antiviral: -1.7%; VACV mCherry inh: -15.9%

How did CC(C)Cn1c(C(C)C)nc([N+](=O)[O-])c1S(=O)(=O)c1ccc(F)cc1 do in these assays?
Lassa entry inh: -25.4%; FMDV antiviral: 15.8µM*; Sm TGR inh: 1.78µM*; Marburg entry inh: inconclusive

What do the screens show for `Cc1nc(N/N=C/c2ccccc2)nc(N(C)c2ccccc2)c1[N+](=O)[O-]`?
Lassa entry inh: -6.1%; FMDV antiviral: -22.9%; Sm TGR inh: -2.3%; Marburg entry inh: -29.6%

What do the screens show for `OC1(c2ccc(Br)cc2)CCNCC1`?
Lassa entry inh: 3.7%; FMDV antiviral: -8.2%; Sm TGR inh: 50.1µM*; Marburg entry inh: inconclusive

Results for CC(=O)N1CCc2c(sc3c2c(=O)n(-c2cccc(Cl)c2C)c(=O)n3Cc2ccccc2C)C1 ?
Vaccinia Venus: -19.8%; FMDV antiviral: -21.6%; Sm TGR inh: 1.3%; Marburg entry inh: inconclusive; VACV mCherry inh: -24.0%

What do the screens show for `CCOC(=O)c1c(C)oc2nc(C)nc(NCc3cccc(OC)c3)c12`?
Vaccinia Venus: -6.9%; Lassa entry inh: -2.1%[46.1 µM]; FMDV antiviral: -20.0%; Sm TGR inh: -1.0%; VACV mCherry inh: -10.9%
